Data on 10 molecules can be found in PubChem BioAssay (NCATS).

“And” between values parts separate entries of the source, which are not always exact repeats. Equal entries are not always repeated. Inconclusive results are not listed. Where a structure was tested more than once in an assay, its records may differ in their call. The source made the active and inactive calls. Calls follow the shape of the dose curve; as a rule, active = well fitted curve in the direction sought with a large enough effect; inconclusive = small, poorly fitted or top-dose-only effect, or another doubt; inactive = no such curve, though single readings can be large; an effect the other way counts as inactive or inconclusive.

The target of test [1] is Glutathione peroxidase 1 (Homo sapiens) (UniProt P07203). The test can be described thus: Primary qHTS Assay for Inhibitors of Recombinant Selenoprotein Glutathione Peroxidase 1 (GPX1) (AID 1845191). Also: nearly all actives have a fitted effect of over 65% in size. Also: potency is read from the fitted curve at half-maximal effect. A digest of the protocol: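 NADPH consumption tracked by fluorescence at 340/450 nm between t=0 and t=15 min, room temperature. Final mix: 10 nM GPX1, 100 nM glutathione reductase, 1 mM GSH, 0.5 mM NADPH, 0.5 mM cumene hydroperoxide, 0.01% BSA; 30 min compound–enzyme preincubation.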
Sequence of Glutathione peroxidase 1 (Homo sapiens) (P07203 whole entry, looked up): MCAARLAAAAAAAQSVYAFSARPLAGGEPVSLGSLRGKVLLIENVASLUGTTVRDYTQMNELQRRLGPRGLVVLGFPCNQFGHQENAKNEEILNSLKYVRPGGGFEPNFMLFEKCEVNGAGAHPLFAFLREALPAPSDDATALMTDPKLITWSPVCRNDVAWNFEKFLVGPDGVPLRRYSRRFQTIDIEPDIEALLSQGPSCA

The target in test [2] is Phospholipid hydroperoxide glutathione peroxidase GPX4 (Homo sapiens) (UniProt P36969). The test can be described thus: Primary qHTS Assay for Inhibitors of Recombinant Selenoprotein Glutathione Peroxidase 4 (GPX4) (AID 1845192). Also: nearly all actives have a fitted effect of over 65% in size. Also: potency is read from the fitted curve at half-maximal effect. A digest of the protocol: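 NADPH consumption followed by fluorescence at 340/450 nm, t=0 and after 15 min at room temperature. Reaction started with cumene hydroperoxide (0.5 mM final) after 30 min compound–GPX4 preincubation; final 200 nM GPX4, 100 nM GR, 1 mM GSH, 0.5 mM NADPH.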
Sequence of Phospholipid hydroperoxide glutathione peroxidase GPX4 (Homo sapiens) (P36969 whole entry, looked up): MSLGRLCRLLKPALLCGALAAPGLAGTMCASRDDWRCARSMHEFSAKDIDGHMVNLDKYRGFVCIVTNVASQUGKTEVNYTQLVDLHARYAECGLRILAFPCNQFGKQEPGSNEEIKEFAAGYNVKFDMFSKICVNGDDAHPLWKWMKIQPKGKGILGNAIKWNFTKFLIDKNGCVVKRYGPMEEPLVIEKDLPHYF
On the technique in general: In qHTS, concentration-response curves come from the screen itself.

Test [3] in a line: Quantitative High-Throughput drug screen in 47 multiple myeloma cell lines against the NCATS MIPE library collection: Delta47_JCRB cell viability assay (AID 1918925; also: nearly all actives have a fitted effect of over 45% in size; also: potency is read from the fitted curve at half-maximal effect). A digest of the protocol:
(§1)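 Myeloma cells (500 per well) were exposed to MIPE 4.0 compounds by pin transfer and incubated 48 hours at 37C, 5% CO2. Viability was read as ATP by CellTiter-Glo luminescence, normalised to DMSO (100%) and media-only (0%) wells.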

The nature of test [4]: Quantitative High-Throughput drug screen in 47 multiple myeloma cell lines against the NCATS MIPE library collection: EJM_DSMZ cell viability assay (AID 1918926; also: nearly all actives have a fitted effect of over 30% in size). A digest of the protocol: as §1
Test [5] can be described thus: Quantitative High-Throughput drug screen in 47 multiple myeloma cell lines against the NCATS MIPE library collection: AMO1_DSMZ cell viability assay (AID 1918927; also: nearly all actives have a fitted effect of over 30% in size; also: potency is read from the fitted curve at half-maximal effect). A digest of the protocol: as §1
The nature of test [6]: Quantitative High-Throughput drug screen in 47 multiple myeloma cell lines against the NCATS MIPE library collection: ARP1_JJKsccF8 cell viability assay (AID 1918928; also: nearly all actives have a fitted effect of over 40% in size; also: potency is read from the fitted curve at half-maximal effect). A digest of the protocol:
(§2)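 Viability screen: myeloma cells (500/well) incubated 48 h at 37 °C, humidified 5% CO2, with pinned library compounds; CellTiter-Glo added, luminescence read; DMSO wells set 100%, medium-only wells 0%.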

The nature of test [7]: Quantitative High-Throughput drug screen in 47 multiple myeloma cell lines against the NCATS MIPE library collection: ARD_JJKsccE7 cell viability assay (AID 1918929; also: potency is read from the fitted curve at half-maximal effect). A digest of the protocol: as §1
A short description of test [8]: Quantitative High-Throughput drug screen in 47 multiple myeloma cell lines against the NCATS MIPE library collection: Karpas620_DSMZ cell viability assay (AID 1918959). Also: nearly all actives have a fitted effect of over 30% in size. Also: potency is read from the fitted curve at half-maximal effect. A digest of the protocol: as §1
The nature of test [9]: Quantitative High-Throughput drug screen in 47 multiple myeloma cell lines against the NCATS MIPE library collection: JIM3_ECACC cell viability assay (AID 1918963; also: nearly all actives have a fitted effect of over 35% in size; also: potency is read from the fitted curve at half-maximal effect). The gist of the method:
as §1

Test [10] is described as follows: Quantitative High-Throughput drug screen in 47 multiple myeloma cell lines against the NCATS MIPE library collection: FR4_PLB cell viability assay (AID 1918924; also: nearly all actives have a fitted effect of over 35% in size). The gist of the method:
as §1

A short description of test [11]: Quantitative High-Throughput drug screen in 47 multiple myeloma cell lines against the NCATS MIPE library collection: KMM1_JCRB cell viability assay (AID 1918960). Also: nearly all actives have a fitted effect of over 30% in size. Also: potency is read from the fitted curve at half-maximal effect. The gist of the method: as §2
Test [12] can be described thus: Quantitative High-Throughput drug screen in 47 multiple myeloma cell lines against the NCATS MIPE library collection: KHM11_PLB cell viability assay (AID 1918962). Also: potency is read from the fitted curve at half-maximal effect; nearly all actives have a fitted effect of over 35% in size. The gist of the method: as §1
In test [13] the target is Luciferin 4-monooxygenase (Photinus pyralis) (UniProt P08659). In words: Primary firefly luciferase (FLuc) qHTS assay for identification of artifact compounds. (AID 1845220). Also: nearly all actives have a fitted effect of over 60% in size. The gist of the method: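 Cell-free, 1536-well qHTS. Buffer pH 7.6 with 0.01% Tween-20 and 0.05% BSA; 10 uM D-luciferin, 10 uM ATP; 10 nM P. pyralis luciferase; luminescence after 5 min.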
A short description of test [14]: Primary fluorescence-based thiol-reactive (MSTI) qHTS assay for identification of artifact compounds. (AID 1845221).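 Also: thiol-reactive compounds lower the probe fluorescence signal; nearly all actives have a fitted effect of over 65% in size.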 A digest of the protocol: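 One-hour, room-temperature, dark incubation of compound with 4 uM MSTI in PBS (pH 7.4, 2% DMSO) precedes a fluorescence read at 525 nm excitation, 598 nm emission; Hill-equation fitting yields concentration-response values.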

Test [15] deals with Nanoluciferase (engineered Oplophorus gracilirostris luciferase). In words: Primary Nanoluciferase (NLuc) qHTS assay for identification of artifact compounds. (AID 1845222). The gist of the method:
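Compounds are pinned into diluted (1:55) conditioned medium of NLuc-expressing S16 cells and held 15 min at room temperature protected from light. Nano-Glo substrate follows, and luminescence is read 5 min later.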

Test [16] is described as follows: Primary redox qHTS assay for identification of artifact compounds. (AID 1845223). The gist of the method: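 Redox-cycling detection via DTT (250 uM final) oxidation coupled to Amplex Red (25 uM)/HRP (250 mU/mL) in HBSS. 15 min preincubation plus 30 min after DTT, room temperature. Ex/Em 525/598 nm; 4-parameter Hill fit against DMSO and 10 uM DA3003.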
The nature of test [17]: Quantitative High-Throughput drug screen in 47 multiple myeloma cell lines against the NCATS MIPE library collection: Karpas417_ECACC cell viability assay (AID 1918961). Also: potency is read from the fitted curve at half-maximal effect. The conditions noted are these: Karpas417 myeloma viability, CellTiter-Glo ATP luminescence, 48 h; viability (% of DMSO): at 45.8 µM (top of the series). The gist of the method: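 CellTiter-Glo ATP luminescence gave viability after 48 h compound treatment at 37C of 500 multiple myeloma cells per well. Normalisation used DMSO-only wells as 100% and media-only wells as 0% viability; primary qHTS of approved and investigational drugs.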

Test [18] in a line: Quantitative High-Throughput drug screen in 47 multiple myeloma cell lines against the NCATS MIPE library collection: JIM1_ECACC cell viability assay (AID 1918964; also: potency is read from the fitted curve at half-maximal effect). A digest of the protocol: as §1

Turning to `CC(C)[C@H](N)C(=O)OCCOCn1cnc2c(=O)[nH]c(N)nc21`, the Potency entry in test [1], in test [2], in test [3], in test [4], in test [6] and in test [7] was “inactive” each time. Moreover, the Potency result in [8] and in test [9] was “inactive” throughout. The Potency in test [5] was 26.4 µM (active).
For the molecule `Cc1cccc(C)c1OCC(=O)N[C@@H](Cc1ccccc1)[C@@H](O)C[C@H](Cc1ccccc1)NC(=O)[C@H](C(C)C)N1CCCNC1=O`, the Potency result in test [1] and in [2] was “inactive” throughout. The Potency in test [5] was 8.33 µM (active); in test [7], 5.9 µM (active); in test [9], 20.9 µM (active).
In the case of `CCCCCCCCCCCCCCCCCCCCCCO`, the Potency result in test [1], in test [10], in test [4], in [5], in test [6] and in test [7] was “inactive” in each case. Further, the Potency result in test [8] and in [11] was “inactive” throughout.
On to `Cc1ccc(S(=O)(=O)NC(=O)NN2CC3CCCC3C2)cc1` (centres undefined), for which the Potency result in test [1] and in test [2] was “inactive” throughout. Besides, the Potency in test [3] is 18.7 µM (active); in [5], 23.5 µM (active); in [6], 26.4 µM (active); in test [7], 26.4 µM (active).
As to `COC1=C(OC)C(=O)C(CCCCCCCCCCO)=C(C)C1=O`, the Potency result in test [1] was “inactive and 7.28 µM (active)”; in [3] it was 18.7 µM (active); in test [5] it was 10.5 µM (active); in [6] it was 23.5 µM (active); in [7] it was 20.9 µM (active); in test [8] it was 11.8 µM (active). Also, the Potency in test [11] was 18.7 µM (active); in test [12] it was 26.4 µM (active); in test [9] it was 18.7 µM (active). The Potency entry in test [4] was “inactive”.
For the molecule `Clc1ccc(C(Cn2ccnc2)OCc2c(Cl)cccc2Cl)c(Cl)c1` (centres undefined), the Potency result in [1], in [13] and in test [14] was “inactive” in each case. The molecule was called inactive in [15] and in [16]. Moreover, the Potency in [5] was 20.9 µM (active); in [6], 23.5 µM (active); in test [7], 16.6 µM (active); in [8], 18.7 µM (active); in [17], 16.6 µM (active); in test [18], 23.5 µM (active).
As for `Cc1c(C(=O)NN2CCCCC2)nn(-c2ccc(Cl)cc2Cl)c1-c1ccc(Cl)cc1`, the Potency entry in test [1], in test [2] and in [4] was “inactive” each time. For the same molecule, the Potency in test [5] is 16.6 µM (active); in [7], 16.6 µM (active); in test [8] it was 20.9 µM (active); in test [9], 23.5 µM (active); in test [18] it was 11.8 µM (active).
`N=C(N=C(N)N)N1CCOCC1`: the Potency entry in [10], in [3], in test [4], in test [5], in test [6] and in [7] was “inactive” throughout. The Potency result in [8], in [11], in [9] and in [18] was “inactive” throughout.
As for `CC[C@]1(O)C[C@H]2CN(CCc3c([nH]c4ccccc34)[C@@](C(=O)OC)(c3cc4c(cc3OC)N(C=O)[C@H]3[C@@](O)(C(=O)OC)[C@H](OC(C)=O)[C@]5(CC)C=CCN6CC[C@]43[C@@H]65)C2)C1`, the Potency entry in [2] and in test [10] was “inactive” throughout. Besides, the Potency in test [3] was 0.0047 µM (active); in test [5], 0.372 µM (active); in [6], 0.003 µM (active); in test [7], 0.0662 µM (active); in [8] it was 0.0166 µM (active); in test [17], 0.935 µM (active). Further, in test [18], the Potency is 0.0209 µM (active).
In the case of `CC(C)c1ccc2oc3nc(N)c(C(=O)O)cc3c(=O)c2c1`, in test [2], the Potency was 12.8 µM (active) and 8.06 µM (active). The Potency result in test [10], in test [4], in test [5], in test [7], in [8] and in test [9] was “inactive” in each case. In addition, the Potency entry in test [18] was “inactive”.
